Measured values from the OligoGym collection.

What follows are sequences tested against KLHL24 (assay: pooled miR-30 sensor sort-seq; sequence = guide strand). Conditions: shRNA.
Also: reference of the scale not given here.

Sequence | sensor-assay potency score (higher = more potent)
TATTTTTCTATCTCCTACCTAA | 0.015
TATGAATAGTCACACAGCCATG | -1.71
TATCTATGAATAGTCACACAGC | -1.1
TTACAGGATCGTAGCACTCAGT | -1.07
ATAACATCTGTGAATAAGCGGC | -0.459
TTTACCATTACACACAGACATA | -1.69
TGGATCATAAGATTGAACCTTA | 0.374

What follows are sequences tested against KLHL5 in the same assay as above. Conditions: shRNA.

Sequence | sensor-assay potency score (higher = more potent)
TAGCACTGCAACACCGAACTGT | 0.529
TAAAATTACATCACACAACTGT | 0.596
TTGACATCTGTGCACACAGTGT | -0.886
TTATTGTTGCTTTAAGTCCTTA | -0.543
TAATGTCTGACTACTATTGGAA | -0.622
TATGCAAATCTGTACAACCTTG | -0.563
TATCTTTCCACACAGTCTGAGA | -1.09
TTTCTCTACATAAATTTGCATA | -0.841
TGTGTGATCACAATCCACCAGC | -0.62
TTTGACATCAGGCACTTTGTGC | -0.672
TAACATGGGTCGTCTCTCTGGT | 0.867
TTCATTAAAAACTTACAGCATG | -0.802
